# Test results published in PubChem BioAssay AID504397 (Broad Institute, 2011).
# Potency and affinity values are given separately. The source made the active and inactive calls. Where a call stands in place of a potency, no number is given. How the calls were made is not given here.
# Experiment: toxicity toward cultured mammalian cells – cell-based, plate reader, cherry-pick samples, cytotoxicity control, dose response (AID 504397)
# Conditions: plate reader viability; series mostly up to 35 µM
row,Structure (SMILES),outcome
1,O=c1c(-c2ccccc2)c(O)c2ccccc2n1-c1ccccc1,inactive
2,COc1ccc(-n2nc(C(=O)NCC(=O)N3CCC(C)CC3)c3ccccc3c2=O)cc1,inactive
3,CS(=O)(=O)c1ccc(C(=O)OCC(=O)N(CCc2ccccc2)Cc2ccccc2)cc1,inactive
4,COc1ccccc1N1CCN(c2ncc(C(=O)N3CCN(c4cccc(Cl)c4)CC3)c3ccccc23)CC1,inactive
5,Cc1cccc(Nc2ccccc2C(=O)OCC(=O)N(C)C2CCS(=O)(=O)C2)c1C (stereo unspecified),inactive
6,O=C(c1cnc2n(c1=O)CCS2)N1CCN(C(c2ccccc2)c2ccc(Cl)cc2)CC1 (stereo unspecified),inactive
7,O=C(Nc1ccc(Cl)c([N+](=O)[O-])c1)C(Sc1ccccc1)c1ccccc1 (stereo unspecified),inactive
8,CCn1cc(/C=C(\NC(=O)c2ccccc2Cl)C(=O)N2CCOCC2)c2ccccc21,inactive
9,CCCCNC(=S)N=Nc1c(O)n(Cc2ccccc2)c2ccccc12,inactive
10,CCOc1ccc(N(Cc2ccc(OC)cc2)C(=O)c2ccco2)cc1,inactive
11,CN(C)CCN(C(=O)c1ccc2ccccc2c1)c1nc2ccc(Br)cc2s1,inactive
12,Cc1ccc(N=Cc2c(O)n(C)c(=O)n(C)c2=O)nc1,inactive
13,CCCOc1ccc(-c2c(C(=O)N/N=C/c3cccs3)nnn2-c2nonc2N)cc1,inactive
14,COc1ccc(C2Nc3ccccc3C(=O)N2Cc2ccccc2)cc1COc1ccccn1 (stereo unspecified),inactive
15,O=C(c1cc(-c2ccccc2)nc2ccccc12)N1CCN(c2ccccn2)CC1,inactive
16,CCOC(=O)[C@@H]1[C@H]2COc3ccc(Br)cc3[C@@H]2N2C(=O)N(c3cccc(Cl)c3)C(=O)[C@]12C,inactive

row,Structure (SMILES),outcome
1,Nc1nonc1-n1nnc(C(=O)N/N=C/c2cccc(Cl)c2)c1CSc1ccc(Cl)cc1,inactive
2,CCOc1ccc(-n2c(SCc3ccc([N+](=O)[O-])cc3)nnc2-c2ccc(OC)cc2)cc1,inactive
3,Nc1nonc1-n1nnc(C(=O)N/N=C/c2ccoc2)c1CSc1ccccc1,inactive
4,O=C(CCNS(=O)(=O)c1ccc2[nH]c(=O)oc2c1)NCc1ccccc1,inactive
5,O=C(Nc1ccc2c(c1)CCC2)c1ccccc1Br,inactive
6,CS(=O)(=O)Cc1ccc(C(=O)N(CCc2ccccc2)Cc2ccccc2)cc1,inactive
7,CCCCCCCCCCOC(=O)Cn1c(COc2ccccc2C)[n+](C)c2ccccc21,inactive
8,CN(C(=O)COC(=O)c1cc([N+](=O)[O-])ccc1Sc1ccccc1)C1CCS(=O)(=O)C1 (stereo unspecified),inactive
9,O=C(COC(=O)c1ccccc1Cc1ccccc1)NC1CCS(=O)(=O)C1 (stereo unspecified),inactive
10,Cc1ccc(OCCn2c3ccccc3n3nc(C)c(=O)nc23)cc1,inactive
11,Cc1ccccc1NS(=O)(=O)c1ccc(C(=O)NCC(c2ccccc2)N(C)C)cc1 (stereo unspecified),inactive
12,Nc1nnnn1/N=C/c1ccccc1OCc1ccc(Cl)cc1Cl,inactive
13,CC(=O)c1ccc(-c2ccc(C(=O)N3CCC(C(N)=O)CC3)o2)cc1,inactive
14,CC1CCN(Cc2c(C(=O)N/N=C/c3cccc(C(F)(F)F)c3)nnn2-c2nonc2N)CC1,inactive
15,CN(C(=O)COC(=O)c1cn(-c2ccccc2)nc1-c1ccccc1)C1CCS(=O)(=O)C1 (stereo unspecified),inactive
